The source of these data is PubChem BioAssay (Tox21).

Structures are written as SMILES. “And” between values parts separate entries of the source, which are not always exact repeats. Equal values may be shown once. Inconclusive results are not listed. Entries that show only a call come without a potency. A structure can be active in one record and inactive in another. The source made the active and inactive calls. Unless noted, the call rests on the fitted dose curve; in most records, active means well fitted curve in the direction sought with a large enough effect in the repeat runs; inconclusive means weak or mixed curves; inactive means no such curve, though single readings can be large; an effect the other way counts as inactive or inconclusive.

In one assay the target is Retinoic acid receptor RXR-alpha (Homo sapiens) (UniProt P19793). The experiment in a line: qHTS assay to identify small molecule agonists of the RXR signaling pathway (AID 1159527; calls by dose curve; further: nearly all actives have a fitted effect of over 35% in size; further: potency means the concentration at half of the fitted maximal effect). The note with it: HEK293T RXRa-UAS-bla, beta-lactamase ratio, 16 h; series mostly up to 76.8 µM. Summed up: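 Beta-lactamase reporter assay, agonist format. Engineered HEK 293T line, charcoal-stripped FBS at 2%, overnight (16 hr) exposure, fluorescence at 460 and 530 nm after 405 nm excitation.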
Chain of Retinoic acid receptor RXR-alpha (Homo sapiens) (P19793 whole entry, looked up): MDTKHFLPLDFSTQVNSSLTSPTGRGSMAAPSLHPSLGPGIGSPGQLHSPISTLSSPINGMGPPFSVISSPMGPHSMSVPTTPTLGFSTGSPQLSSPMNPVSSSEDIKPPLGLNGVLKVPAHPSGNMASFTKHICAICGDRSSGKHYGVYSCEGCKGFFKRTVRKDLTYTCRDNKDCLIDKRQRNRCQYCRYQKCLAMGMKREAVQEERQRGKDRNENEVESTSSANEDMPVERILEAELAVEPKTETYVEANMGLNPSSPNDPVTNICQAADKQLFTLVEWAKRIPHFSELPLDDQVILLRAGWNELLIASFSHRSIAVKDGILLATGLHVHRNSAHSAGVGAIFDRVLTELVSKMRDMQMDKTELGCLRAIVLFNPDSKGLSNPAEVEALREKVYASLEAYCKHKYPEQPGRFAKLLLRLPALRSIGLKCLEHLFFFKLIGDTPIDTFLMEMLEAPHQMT
With `O=C(O)c1cc(=O)[nH]c(=O)[nH]1`, the Potency entry is “inactive”.
Turning to `C1COCCN1`, the Potency result is “inactive”.
Consider `c1ccc2ncccc2c1`, for which the Potency entry was “inactive”.
Take `CCC/C=C/C=O`: the Potency result is “inactive”.
With `NCCS(=O)(=O)O`, the Potency result is “inactive”.
Regarding `CC(=O)Oc1ccc(C(c2ccc(OC(C)=O)cc2)c2ccccn2)cc1`, the Potency entry was “inactive”.
On to `CN1CCOCC1`, for which the Potency entry was “inactive”.
Same read-out and setting: to `CNC[C@H](O)c1ccc(O)c(O)c1` belongs “inactive”; to `C=C[C@H]1CN2CC[C@H]1C[C@H]2[C@H](O)c1ccnc2ccc(OC)cc12`, “inactive”.
Consider `O=C(O)CCCCCCCCCCCC(=O)O`, for which the Potency entry was “inactive”.
Turning to `CC[C@]12CCCN3CCc4c(n(c5ccccc45)[C@@](O)(C(=O)OC)C1)[C@@H]32`, the Potency entry was “inactive”.
In the case of `COc1ccc(-c2coc3cc(O)cc(O)c3c2=O)cc1`, the Potency entry was “inactive”.
With `O=Cc1ccccc1C=O`, the Potency result is “inactive”.
For `c1ccc2c(c1)[nH]c1ccccc12`, the Potency entry is “inactive”.
Take `Cc1ccc2c(c1)C(=O)OC2=O`: the Potency entry is “inactive”.
For the compound `Nc1ccc(N)c(Cl)c1`, the Potency entry was “inactive”.
As for `CC1(C)OC(=O)NC1=O`, the Potency entry was “inactive”.
Regarding `Nc1ccc2c(c1)C(=O)c1ccccc1C2=O`, the Potency result is “inactive”.
With `CC(=O)OC(C)C`, the Potency result was “inactive”.
Same read-out and setting: to `ClC/C=C/CCl` belongs “inactive”.
For the compound `Oc1c(Cl)ccc(Cl)c1Cl`, the Potency entry was “inactive”.
As for `CC/C(=C(/CC)c1ccc(O)cc1)c1ccc(O)cc1`, the Potency entry was “inactive”.
Take `C=CCNCC=C`: the Potency result is “inactive”.
Take `CCCN1C=CN(C)C1`: the Potency entry is “inactive”.
As for `CCCOCCO`, the Potency entry was “inactive”.
With `[Na+]`, the Potency result is “inactive”.
Regarding `CCO[Si](CCCNC(N)=O)(OCC)OCC`, the Potency entry is “inactive”.
In the case of `NCCOCCO`, the Potency entry is “inactive”.
Turning to `COC(=O)c1ccc(C)cc1`, the Potency entry is “inactive”.
As to `CCCCCCOCCOCCO`, the Potency result is “inactive and 43.6 µM (active)”.
Still for that read-out and setting: to `Cc1ccc(/C(=C\CN2CCCC2)c2ccccn2)cc1` belongs “inactive”.

Tested on in a further assay: not listed separately
The experiment in a line: qHTS assay to identify small molecule agonists of the RXR signaling pathway - cell viability counter screen (AID 1159529). Further: nearly all actives have a fitted effect of over 50% in size. Further: potency means the concentration at half of the fitted maximal effect. The conditions noted are these: RXR-alpha-bla HEK293T viability, CellTiter-Glo, 16 h; series mostly up to 76.8 µM. Summed up:
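Same-well viability check after the LiveBLAzer FRET read: CellTiter-Glo added, luminescence measured after 30 min at room temperature. Reporter HEK 293T cells had been treated with compounds for 16 hr following a 5 hr preincubation.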
Background: In qHTS, concentration-response curves come from the screen itself.
For `O=C(O)c1cc(=O)[nH]c(=O)[nH]1`, the Potency result was “inactive”.
The same measure, in the same setting: to `C1COCCN1` belongs “inactive”.
Take `c1ccc2ncccc2c1`: the Potency result is “inactive”.
`CCC/C=C/C=O`: the Potency result was “inactive”.
As to `NCCS(=O)(=O)O`, the Potency result was “inactive”.
As to `CC(=O)Oc1ccc(C(c2ccc(OC(C)=O)cc2)c2ccccn2)cc1`, the Potency entry was “inactive”.
As to `CN(C)CCCN1c2ccccc2Sc2ccc(Cl)cc21`, the Potency is 43.6 µM (active).
Regarding `CN1CCOCC1`, the Potency entry was “inactive”.
As for `CNC[C@H](O)c1ccc(O)c(O)c1`, the Potency entry was “inactive”.
Take `C=C[C@H]1CN2CC[C@H]1C[C@H]2[C@H](O)c1ccnc2ccc(OC)cc12`: the Potency result was “inactive”.
Turning to `O=C(O)CCCCCCCCCCCC(=O)O`, the Potency result is “inactive”.
Regarding `CC1(C)O[C@@H]2C[C@H]3[C@@H]4C[C@H](F)C5=CC(=O)C=C[C@]5(C)[C@@]4(F)[C@@H](O)C[C@]3(C)[C@]2(C(=O)CO)O1`, the Potency entry is “inactive”.
`CC[C@]12CCCN3CCc4c(n(c5ccccc45)[C@@](O)(C(=O)OC)C1)[C@@H]32`: the Potency entry is “inactive”.
With `COc1ccc(-c2coc3cc(O)cc(O)c3c2=O)cc1`, the Potency result was “inactive”.
Take `O=Cc1ccccc1C=O`: the Potency entry is “inactive”.
Turning to `c1ccc2c(c1)[nH]c1ccccc12`, the Potency entry is “inactive”.
As for `Cc1ccc2c(c1)C(=O)OC2=O`, the Potency result is “inactive”.
In the case of `Nc1ccc(N)c(Cl)c1`, the Potency was 24.5 µM (active) and 49 µM (active).
On to `CC1(C)OC(=O)NC1=O`, for which the Potency result was “inactive”.
The same measure, in the same setting: to `Nc1ccc2c(c1)C(=O)c1ccccc1C2=O` belongs “inactive”.
Consider `CC(=O)OC(C)C`, for which the Potency result is “inactive”.
In the case of `ClC/C=C/CCl`, the Potency entry was “inactive”.
Turning to `Oc1c(Cl)ccc(Cl)c1Cl`, the Potency result is “inactive”.
In the case of `CC/C(=C(/CC)c1ccc(O)cc1)c1ccc(O)cc1`, the Potency entry was “inactive”.
Consider `C=CCNCC=C`, for which the Potency entry was “inactive”.
Take `CCCN1C=CN(C)C1`: the Potency result was “inactive”.
With `Oc1ccc(C(c2ccc(O)cc2)C(Cl)(Cl)Cl)cc1`, the Potency entry was “inactive”.
Same read-out and setting: to `CCCOCCO` belongs “inactive”; to `C=CC(C)(O)CCC=C(C)C` (centres undefined), “inactive”.
For `[Na+]`, the Potency result is “inactive”.
`CCO[Si](CCCNC(N)=O)(OCC)OCC`: the Potency entry is “inactive”.
With `NCCOCCO`, the Potency entry is “inactive”.
For `COC(=O)c1ccc(C)cc1`, the Potency entry is “inactive”.
Consider `CC(C)[N+](C)(CCOC(=O)C1c2ccccc2Oc2ccccc21)C(C)C`, for which the Potency result was “inactive”.
Regarding `CCCCCCOCCOCCO`, the Potency entry is “inactive”.
Regarding `Cc1ccc(/C(=C\CN2CCCC2)c2ccccn2)cc1`, the Potency result is “inactive”.
For the compound `COC(=O)C(C)Oc1ccc(Oc2ncc(C(F)(F)F)cc2Cl)cc1` (centres undefined), the Potency result was “inactive”.

Tested on in another assay: not listed separately
Description: qHTS assay to identify small molecule antagonists of the retinoid acid receptor (RAR) signaling pathway - cell viability counter screen (AID 1159551). Further: nearly all actives have a fitted effect of over 35% in size. The conditions noted are these: C3RL4 cells viability, ATP luminescence (CellTiter-Glo), 6 h; series mostly up to 92.4 µM. A digest of the protocol:
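C3RL4 RARE-luciferase line; cpds + retinol 1 uM final, 6 h, 37 C/5% CO2; CellTiter-Glo ATP luminescence, 30 min RT.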
`O=C(O)c1cc(=O)[nH]c(=O)[nH]1`: the Potency result was “inactive”.
Consider `C1COCCN1`, for which the Potency entry is “inactive”.
In the case of `c1ccc2ncccc2c1`, the Potency entry was “inactive”.
Same read-out and setting: to `CN(C)CCCN1c2ccccc2Sc2ccc(Cl)cc21` belongs “inactive”; to `CN1CCOCC1`, “inactive”.
Still for that read-out and setting: to `C=C[C@H]1CN2CC[C@H]1C[C@H]2[C@H](O)c1ccnc2ccc(OC)cc12` belongs “inactive”.
Regarding `O=C(O)CCCCCCCCCCCC(=O)O`, the Potency entry was “inactive”.
Take `CC(=O)[C@H]1CC[C@H]2[C@@H]3CC=C4C[C@@H](O)CC[C@]4(C)[C@H]3CC[C@]12C`: the Potency result was “inactive”.
As to `O=Cc1ccccc1C=O`, the Potency entry was “inactive”.
On the same count and under the same terms, to `c1ccc2c(c1)[nH]c1ccccc12` belongs “inactive”; to `Nc1ccc(N)c(Cl)c1`, “inactive”; to `CC1(C)OC(=O)NC1=O`, “inactive”.
As to `Nc1ccc2c(c1)C(=O)c1ccccc1C2=O`, the Potency result was “inactive”.
As to `CC(=O)OC(C)C`, the Potency result is “inactive”.
For the compound `Oc1c(Cl)ccc(Cl)c1Cl`, the Potency result was “inactive”.
With `CCCN1C=CN(C)C1`, the Potency entry was “inactive”.
As for `CCCOCCO`, the Potency entry was “inactive”.
For `[Na+]`, the Potency result is “inactive”.
Take `CCO[Si](CCCNC(N)=O)(OCC)OCC`: the Potency result is “inactive”.
In the case of `CCCCCCOCCOCCO`, the Potency entry is “inactive”.
The same measure, in the same setting: to `COC(=O)C(C)Oc1ccc(Oc2ncc(C(F)(F)F)cc2Cl)cc1` (centres undefined) belongs “inactive”.
